Only some compounds are listed: those with a hit (about 7.3% of all), similar ones and a draw of the others.
Luc counter – counter-screen: inhibitors of Kinase-Glo firefly luciferase. 200,000 compounds, 0.28% hits. Potency, µM (highest dose often 38.3 µM), for the others: top-dose activity change, negative = inhibition, most hits filed as inhibitors. Q27757. Kinase-Glo luciferase, ATP luminescence, 8 min; also: % is scaled to controls: 0 for no effect and ±100 for the full control effect; nearly all actives have a fitted effect of over 60% in size
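Luminescence was the read-out, taken after 8-minute incubation at ambient temperature. Luciferase turned over luciferin with 10 uM ATP in imidazole pH 7.2 buffer containing KCl, MgCl2, Tween 20 and BSA.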
NPC1 prom act – activators of NPC1 promoter | 320,000 compounds, 2.4% hits | Potency, µM (top dose mostly 9.22 µM), without a hit: at the highest dose activation, hits mostly activators | Huh7 NPC1 promoter luciferase reporter, 24 h; also: % of control where 0% means no effect; nearly all actives have a fitted effect of over 60% in size
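Compounds in DMSO were transferred onto Huh7 NPC1-luciferase reporter cells pre-incubated 2 h; after 24 h at 37 °C, Amplite reagent was dispensed and luminescence recorded 10 min later.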
FLuc modulator – firefly luciferase modulation, counter-screen for miR-21 project. P08659. purified FLuc, Km substrates, luminescence inhibition. Potency, µM (doses to about 57.5 µM), inactives show top-dose activity change, negative = inhibition, most hits filed as inhibitors. 360,000 compounds, 6.9% hits. AID 588342;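 also: plate controls were vehicle for no effect and reference inhibitor for full effect; nearly all actives have a fitted effect of over 55% in size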
Target sequence (P08659 whole entry, looked up): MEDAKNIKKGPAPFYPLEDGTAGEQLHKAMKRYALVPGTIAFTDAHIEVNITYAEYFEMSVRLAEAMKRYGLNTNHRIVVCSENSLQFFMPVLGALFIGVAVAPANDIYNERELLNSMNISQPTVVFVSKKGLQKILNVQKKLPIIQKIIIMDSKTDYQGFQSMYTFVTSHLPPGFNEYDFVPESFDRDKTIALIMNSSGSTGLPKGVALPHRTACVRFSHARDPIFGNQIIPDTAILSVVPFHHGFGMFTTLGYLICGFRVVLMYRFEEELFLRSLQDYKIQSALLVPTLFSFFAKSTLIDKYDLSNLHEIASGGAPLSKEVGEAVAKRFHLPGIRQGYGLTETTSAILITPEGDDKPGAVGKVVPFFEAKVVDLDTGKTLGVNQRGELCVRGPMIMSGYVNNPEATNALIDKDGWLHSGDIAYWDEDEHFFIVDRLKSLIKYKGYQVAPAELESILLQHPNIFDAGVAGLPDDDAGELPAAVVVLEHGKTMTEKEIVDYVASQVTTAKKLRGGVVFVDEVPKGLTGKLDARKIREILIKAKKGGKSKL
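Biochemical qHTS of compounds, final roughly 60 µM downward over six points, against 10 nM purified firefly luciferase using Km concentrations of substrates (10 uM D-luciferin, 10 uM ATP) in Tris acetate pH 7.5 buffer; luminescence output.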
SMN2 splice enh – increases expression of the SMN2 splice variant. HEK293 SMN2-luciferase splicing reporter, luminescence, 30-36 h. Potency, µM (doses to about 46.1 µM), for inactives: at the highest dose activity change, positive = activation, actives largely listed as activators. 210,000 compounds, 2.8% hits; also: % of control where 0% means no effect; nearly all actives have a fitted effect of over 55% in size
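HEK293 cells carry an SMN2 minigene-luciferase reporter in which exon 7 inclusion puts luciferase in frame. Cells were seeded at 2000 cells/well, attached for 10-12 hours, then exposed to compounds for 30-36 hours at 37C before ONE-Glo luminescence.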
Rab9 prom act – activators of Rab9 promoter. Huh7 Rab9 promoter-luciferase reporter, luminescence, 24 h. Potency, µM (titrated, usually from 9.22 µM), inactives show at the highest dose activation, negative = inhibition, most hits filed as activators. 320,000 compounds, 2.8% hits. AID 485297; also: % of control where 0% means no effect; nearly all actives have a fitted effect of over 60% in size
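Luciferase signal after 10 min detection reagent at ambient indicates Rab9 promoter upregulation; stably transfected Huh7 cells were treated 24 h with compound in DMSO at 37 °C, 5% CO2.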
* hit, by the source's call; ? = inconclusive; . = no result given; [ ] = another dose, or the depositor's remark. Calls follow the shape of the dose curve; as a rule, active = well fitted curve in the direction sought with a large enough effect; inconclusive = small, poorly fitted or top-dose-only effect, or another doubt; inactive = no such curve, though single readings can be large; an effect the other way counts as inactive or inconclusive. Potency is read from the fitted curve at half-maximal effect.

SMILES	Luc counter	NPC1 prom act	FLuc modulator	SMN2 splice enh	Rab9 prom act
COc1ccc2oc(C(=O)Nc3ccccc3N3CCOCC3)c(C)c2c1	.	?	?	.	14.5%
Cn1ncc(C#N)c1NC(=O)c1cc(-c2ccccc2Cl)on1	1.2%	14.8%	26.9µM*	6.0%	8.3%
COc1cccc(COC(=O)Nc2ccccc2F)c1	.	1.12µM*	10.7µM*	.	2µM*
COc1ccc(NC(=O)Nc2nnc(N(CC(C)C)CC(C)C)s2)c(OC)c1	.	.	3.8%	.	.
COCCNS(=O)(=O)c1cc(C(=O)O)ccc1OC	.	1.0%	0.5%	.	0.2%
O=C(COc1ccc(Cl)cc1Cl)Nc1cccc(-c2ccc(N3CCOCC3)nn2)c1	.	?	0.426µM*	.	1µM*
CCn1nc(C)c(CNC(=O)Nc2ccc3c(c2)OCO3)c1C	-2.7%	?	23.9µM*	?	?
CCOC(=O)N1CCc2c(sc(NCc3cccc(F)c3)c2C(=O)Nc2ccc(OC)cc2OC)C1	.	.	15.1µM*	.	.
N#CCSc1nnc2sc3ccccc3n12	-0.7%	1.9%	1.6%	2.8%	-5.5%
O=C(Nc1c(-c2ccccc2)nc2ccccn12)c1ccc(Br)cc1	.	.	-6.9%	-11.3%	.
CCOc1cccc(NC(=O)/C(C#N)=C/c2cccnc2)c1	.	-5.7%	16.9µM*	.	-0.7%
COc1cc(C(=O)Nc2sc3c(c2C#N)CCCC3)c(Br)c(OC)c1OC	.	.	-18.2%	6.9%	.
CC(=O)NC(c1ccco1)c1cc(Cl)c2ccc(N3CCCCC3)nc2c1O (stereo unspecified)	.	15.7%	?	.	3.7%
COc1cccc(/C=C/C(=O)OCC(=O)c2cc(C)n(CC3CCCO3)c2C)c1OC (stereo unspecified)	.	5.1%	13.5µM*	.	7.6%
CN(C(=O)c1cc(-c2ccccc2)on1)C1CCCCC1	.	1.26µM*	8.49µM*	.	2.82µM*
CC1(C)[C@@H]2CC[C@]1(CC(=O)O)[C@H](Cl)C2	-0.6%[7.66 µM]	.	.	13.1%[9.22 µM]	.
Cc1cc(Oc2ccc(=O)[nH]n2)nc(Cl)n1	.	1µM*	15.1µM*	.	3.16µM*
COc1ccc2nc(N(Cc3cccnc3)C(C)=O)sc2c1	.	.	-11.7%	.	.
COc1ccc(C(=O)c2c[nH]c3ccccc23)cc1	-3.0%	.	3.38µM*	?	.
CCOc1ccc(-c2cn3c(n2)sc2cc(C(=O)NCCC4=CCCCC4)ccc23)cc1	.	.	-5.2%	.	.
COC(=O)c1cc(=O)nc2sc(-c3ccccc3)nn12	0.1%	-4.2%	-0.6%	3.9%	-1.9%
CCOC(=O)Cn1c(=O)cc(C)c2c(C)nn(-c3cccc(F)c3)c21	.	.	-10.5%	.	.
CCCCN(C)CCNC(=O)c1cc(-c2ccc(Cl)s2)nc2ccccc12	.	.	-1.5%	0.0%	.
COc1cccc(C(=O)Nc2ccc(N(C)C)cc2)c1OC	-7.0%	2.82µM*	5.36µM*	11.2µM*	1.41µM*
Cc1ccc2c(cnn2C(=O)CCC(=O)N2CCCCC2)c1	.	-1.1%	12µM*	.	1.3%
SMILES	Luc counter	NPC1 prom act	FLuc modulator	SMN2 splice enh	Rab9 prom act
CC(=O)CSc1ccc(-c2nc3cc(C)c(C)cc3[nH]2)cn1	-1.2%	-9.9%	-2.1%	.	-4.9%
C/C(=N\NC(=O)c1ccccn1)C12CC3CC(CC(C3)C1)C2	1.9%	28.7%	15.1µM*	9.4%	?
CN1CCc2c(sc(NC(=O)c3ccc4ccccc4c3)c2C(N)=O)C1	.	?	2.69µM*	.	?
Cc1ccccc1Nc1cc(C(=O)NCC2CCCO2)c2ccccc2n1 (stereo unspecified)	.	2.2%	?	.	-4.4%
CC1(C)CC(=O)C(C=NCc2ccc3c(c2)OCO3)=C(O)C1	-4.7%	6.6%	-3.1%	1.1%	7.5%
Cc1ccc(/C=N/NC(=O)c2ccncc2)s1	.	0.5%	?	.	5.9%
O=c1oc2cc(O)ccc2cc1-c1ccccc1	.	?	23.9µM*	.	4.5%
O=S(=O)(Nc1cccc(-c2ccc(N3CCCCCC3)nn2)c1)c1ccc(F)cc1	.	?	5.36µM*	.	?
O=C(Nc1ccc(N2CCCC2)cc1)c1cccc(-c2cc3ccccc3oc2=O)c1	0.9%	5.9%	10.7µM*	-18.0%	0.9%
COc1cc(/C=N/O)ccc1OCc1ccccc1Cl	1.2%	3.16µM*	6.75µM*	11.2µM*	1.58µM*

High-throughput results (PubChem)
